Test results taken from PubChem BioAssay AID720711 (National Center for Advancing Translational Sciences (NCATS), 2013).
Hit rate of the full screen: of about 360,000 compounds, about 290 (0.081%) were called active. For the sample, actives were picked, then their nearest neighbours and some compounds at random. A number with no mark means an inactive call. The call rests on the fitted dose curve; in most records, active means well fitted activation curve with a large enough effect; inconclusive means small, poorly fitted or top-dose-only effect; inactive means no such curve, though single readings can be large or run the other way.

Molecular target: Rap guanine nucleotide exchange factor 4 (Homo sapiens) (UniProt Q8WZA2)
Assay: qHTS for Agonist of cAMP-regulated guanine nucleotide exchange factor 4 (EPAC2): primary screen; further: nearly all actives have a fitted effect of over 50% in size
Conditions: biochemical qHTS; Potency: EPAC2 activation; series mostly up to 154 µM; activation: at the top concentration
Text: In multi-cellular eukaryotic organisms, the effects of cAMP are transduced by two ubiquitously-expressed intracellular cAMP receptors, the classic protein kinase A/cAMP-dependent protein kinase (PKA/cAPK) and the more recently discovered exchange protein directly activated by cAMP/cAMP-regulated guanine nucleotide exchange factor (EPAC/cAMP-GEF). Both PKA and EPAC are ubiquitously expressed in all tissues, and an increase in intracellular cAMP levels will lead to the activation of both PKA and EPAC. Therefore, careful dissections of the individual role and relative contribution of EPAC and PKA within the overall cAMP signaling in various model systems are critical for further elucidating the mechanism of cAMP signaling. To date no EPAC-specific antagonists and agonist, as well as isoform-specific agonists have been reported, and developing EPAC-specific pharmacological probes to determine the physiological functions that EPAC play in the overall cAMP-mediated signaling remains a major challenge within the research field. Furthermore, identified regulators of EPAC may lead to new mechanism-based therapeutic strategies specifically targeting the EPAC / cAMP-signaling components as EPAC has been implicated to play important roles in major human pathological conditions such as diabetes, heart disease, and cancer.
This qHTS will be used to screen the Molecular Libraries Small Molecule Repository (MLSMR) as a concentration-titration series using the NCGC unique quantitative screening (qHTS) platform to find activators for EPAC2. In addition, this assay will also be used as a counterscreen for the EPAC1 qHTS. This fluorescent based assay is developed and validated for EPAC2 that measures exchange using EPAC effector Rap1 complex with BODIPY-GDP, a GDP analog with a tethered fluorophores. Activators are identified by monitoring the change in fluorescence signal as the exchanged free BODIPY-GDP has a reduced fluorescence compared to Rap1-bound BODIPY-GDP. […] in signal (activation) is the desired outcome for the EPAC2 agonist while no activity in this assay is desired for the EPAC1 agonist counterscreen.
[1] de Rooij, J., Zwartkruis, F. J., Verheijen, M. H., Cool, R. H., Nijman, S. M., Wittinghofer, A., and Bos, J.L. (1998) Nature 396, 474-477
[2] Kawasaki, H., Springett, G. M., Mochizuki, N., Toki, S., Nakaya, M., Matsuda, M., Housman, D. E., and Graybiel, A. M. (1998) Science 282, 2275-2279
NIH Chemical Genomics Center [NCGC]
NIH Molecular Libraries Probe Centers Network [MLPCN]
Assay Submitter (PI): Xiaodong Cheng, The University of Texas, Medical Branch
Briefly, three uL of reagents (100 nM EPAC2, 250 nM RAP1B-BODIPY-GDP, 50 uM GDP) were dispensed into a 1536-well Greiner black solid-bottom medium binding assay plate. Controls and test compounds (23 nL) were transferred to the plate via a Kalypsys pin tool equipped with a 1536-pin array. The plates were centrifuged at 1,000 rpm for 15 seconds followed by 5 minute incubation at room temperature. The assay plates were read at 5 minute intervals for 30 minutes in the ViewLux plate reader using 480nm excitation and 540nm emission filters. The results were normalized to the agonist positive control of 6.5 mM cAMP.
Potency means the concentration at half of the fitted maximal effect.

Chain of Rap guanine nucleotide exchange factor 4 (Homo sapiens) (Q8WZA2 whole entry, looked up): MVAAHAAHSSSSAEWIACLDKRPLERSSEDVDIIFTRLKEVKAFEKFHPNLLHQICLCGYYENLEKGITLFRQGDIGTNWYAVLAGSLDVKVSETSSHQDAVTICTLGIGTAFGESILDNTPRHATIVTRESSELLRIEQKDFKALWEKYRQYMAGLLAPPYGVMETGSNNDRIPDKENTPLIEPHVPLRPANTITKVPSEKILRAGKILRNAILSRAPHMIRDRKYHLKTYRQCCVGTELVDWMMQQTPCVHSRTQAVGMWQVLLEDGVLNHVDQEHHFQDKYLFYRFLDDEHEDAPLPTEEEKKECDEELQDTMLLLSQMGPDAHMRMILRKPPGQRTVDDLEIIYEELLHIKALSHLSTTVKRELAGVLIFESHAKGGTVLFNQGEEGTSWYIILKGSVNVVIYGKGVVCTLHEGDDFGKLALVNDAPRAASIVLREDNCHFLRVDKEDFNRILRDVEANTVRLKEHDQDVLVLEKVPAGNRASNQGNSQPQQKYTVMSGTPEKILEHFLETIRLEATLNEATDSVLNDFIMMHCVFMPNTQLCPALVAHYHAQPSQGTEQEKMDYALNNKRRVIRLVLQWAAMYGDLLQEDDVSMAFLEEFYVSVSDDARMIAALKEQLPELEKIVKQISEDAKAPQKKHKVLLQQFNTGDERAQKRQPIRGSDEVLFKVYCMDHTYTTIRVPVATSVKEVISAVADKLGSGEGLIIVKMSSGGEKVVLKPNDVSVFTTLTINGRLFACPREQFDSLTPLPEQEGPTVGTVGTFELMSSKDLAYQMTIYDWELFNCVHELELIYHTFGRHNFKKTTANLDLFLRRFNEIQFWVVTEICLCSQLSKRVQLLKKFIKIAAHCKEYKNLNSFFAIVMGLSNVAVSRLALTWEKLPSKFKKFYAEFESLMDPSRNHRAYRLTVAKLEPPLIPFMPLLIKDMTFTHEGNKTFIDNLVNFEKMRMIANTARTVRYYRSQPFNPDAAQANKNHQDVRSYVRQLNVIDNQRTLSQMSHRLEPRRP

SMILES	activation	Potency
CCC1C(C#N)=C(SC)NC2=C1C(=O)CC(C)(C)C2 (centres undefined)	-8.31%	
Cc1ccc(C(CNC(=O)Nc2ccccc2)N2CCN(C)CC2)cc1 (centres undefined)	6.7%	
COc1ccc(C)c(Cn2c(-c3nonc3N)nc3ccccc32)c1	-7.07%	
CN(CCc1ccccn1)C(=O)c1ccc(OC2CCN(CCc3ccccc3)CC2)cc1	-1.49%	
COc1cc(C(=O)NCC(=O)NCCSc2ccc(Br)cc2)cc(OC)c1OC	1.02%	
CCCN(CC(=O)Nc1ccc(C(N)=O)cc1)CC(=O)Nc1ccccc1C	3.61%	
COc1ccc(S(=O)(=O)NCC(c2ccco2)N2CCOCC2)cc1 (centres undefined)	11.6%	
CC(=O)Oc1ccc(-c2cccc(C(=O)N3CCCCC3)c2)cc1	4.17%	
CCc1nn(CCCC(=O)NCc2ccc(C)cc2)c(=O)c2cc3occc3n12	2.33%	
N#CCCn1cnc2ccccc21	5.55%	
Cc1cc2nc3c(=O)n(Cc4ccccc4)c(=O)[nH]c3nc2cc1N		112 µM (active)
CCCCCCc1cc2cc(-c3nnc(-c4ccccc4)o3)c(=O)oc2cc1O		44.7 µM (active)
Cc1cc(Cl)c2oc(C(=O)N3CCC(O)(c4ccccc4)CC3)c(C)c2c1	3.33%	
CC(C)C(NC(=O)OCc1ccccc1)C(=O)OCC(=O)N1C(C)CCCC1C (centres undefined)	11.3% [at 15.6 µM, 100% = 6.5 mM cAMP response]	
Cc1cccc(-c2c(NC(=O)c3ccco3)oc3ccc(Cl)cc3c2=O)c1	6.33%	
CC(C(=O)NC1CCCC1)N(c1ccc(Oc2ccccc2)cc1)S(C)(=O)=O (centres undefined)	9.13%	
CCCCN1C(=O)C(CC(=O)NC(c2ccccc2)c2ccccc2)CC(C(=O)N2CCOCC2)=C1C (centres undefined)	5.77%	
COc1ccc(NC(=O)CN(C)S(=O)(=O)c2ccccc2)cc1OC	15.6%	
C=C1C(=O)OC2C1CCC(C)=CCCC1(C)OC21 (centres undefined)	8.7%	
CC1(C)CN(CCc2ccccc2)C(=O)[C@H]1CC(=O)Nc1ccc(Br)cc1	2.53%	
O=C(CNC(=O)c1ccccc1F)OCC(=O)c1c[nH]c2ccccc12	-5.16%	
Cc1sc2ncn(CC(=O)NCCCC(=O)N3CCN(c4ccccc4F)CC3)c(=O)c2c1C	10.3%	
O=C(Cn1nnc2ccccc2c1=O)NCc1ccc(Cl)cc1	6.7%	
COc1ccc(CNC(=O)c2ccc(-c3cccnc3)c3ccoc23)cc1OC	5.81%	
CCN(CC)c1ccc2oc(=O)c(C)nc2c1		100 µM (active)

SMILES	activation	Potency
NC(=O)c1ccccc1N=Cc1ccc2ccccc2c1	-7.1%	
CC(C)N1C(=S)SC(C)(C)C1n1oc(=O)n(-c2ccc(Cl)c(Cl)c2)c1=O (centres undefined)	16.2%	
COC(=O)[C@]12CCCCC=C1N(Cc1ccco1)C(=O)[C@H](CC(=O)NCCCCc1ccccc1)C2	5.99%	
COc1ccc(CNC(=O)C[C@H]2C[C@H](C(=O)N3CCOCC3)[C@@]3(CCC4CCCC4)c4[nH]c5ccc(Cl)cc5c4CCN3C2=O)cc1OC	-2.39%	
CCc1nc2sc3c(Cl)ncnc3c2c2c1CCCC2	10.5%	
Cn1c(=O)c2c(nc(N3CCCCCC3)n2CC(O)COc2ccc(Cl)cc2)n(C)c1=O (centres undefined)	-12.2%	
COCCN1CCN(C(=O)c2cc(COc3ccc(F)cc3Cl)on2)CC1	-3.51%	
O=CN1CCN(C(=O)c2ccc(Br)o2)CC1	-4.45%	
COc1ccc(NC(=O)N(C)C[C@H]2Oc3ncc(C#C[C@@H](C)O)cc3C(=O)N([C@H](C)CO)C[C@H]2C)cc1	6.02%	
CN1C(CC(=O)Nc2ccc(Br)cc2)c2ccccc2CC1(C)C (centres undefined)	2.28%	
CCOC(=O)c1ccccc1NC(=O)c1c(N)n(C)c(=O)[nH]c1=O	19.8%	
Cn1ccs/c1=N\S(=O)(=O)c1ccc(C(C)(C)C)cc1	-12.9%	
CC1Cc2ccccc2N1S(=O)(=O)c1c(N)n(C)c(=O)n(C)c1=O (centres undefined)	2%	
CC12c3ccccc3C(c3ccccc31)C1C(=O)N(Cc3cccnc3)C(=O)C12 (centres undefined)	7.76%	
O=C(c1ccccc1)C(Cn1cncn1)C(Sc1ccccc1)c1ccccc1 (centres undefined)	-7.26%	
Cc1nnc(N(Cc2ccco2)C(=O)c2ccno2)s1	2.05%	
COc1ccc(C(=O)Nc2nc(-c3ccc(OC)cc3)c(-c3ccc([N+](=O)[O-])cc3)s2)cc1		112 µM (active)
CSCc1cc(N(C)C)nc(SCc2ccc(Cl)cc2Cl)n1	12.8%	
CCN(Cc1ccccc1)S(=O)(=O)c1cc(C(=O)O)ccc1OC	4.83%	
COc1ccc(NS(=O)(=O)c2cc(NC(=O)CC(=O)c3ccc([N+](=O)[O-])cc3)ccc2C)cc1	-1.43%	
O=C(CCc1ccccc1)Nc1ccnn1C1CCN(Cc2ccc(OCCO)cc2)CC1	4.75%	
CCOc1ccccc1Nc1nnc(SCC(=O)NCC2CCCO2)s1 (centres undefined)	-2.02%	
CCOC(=O)c1cnn(Cc2ccccc2Cl)c1N	1.13%	
Cc1nc(N)sc1-c1ccccc1	2.75%	
Oc1ccc2ccc3cccc[n+]3c2c1		100 µM (active)

SMILES	activation	Potency
O=C1[C@H]2[C@@H](c3ccc(C(F)(F)F)cc3)N[C@]3(CCCN(Cc4ccc(Cl)cc4)C3=O)[C@H]2C(=O)N1Cc1ccccc1	-2.98%	
CC1CCC(CN2CCN=C2N(C)C)CC1 (centres undefined)	12.7%	
COc1ccc(N2C(=O)NC(NS(=O)(=O)c3ccc(Cl)cc3)(C(F)(F)F)C2=O)cc1 (centres undefined)	10.6%	
CCOC(=O)NC(C(F)(F)F)(C(F)(F)F)P(=O)(c1ccccc1)c1ccccc1	3.46%	
O=C(NCCCN1CCCCC1)C1CCCN(c2ncnc3c2nc2n3CCCCC2)C1 (centres undefined)	5.8%	
COc1ccc(-c2[nH][nH]c(=O)c2NC(=O)c2ccc([N+](=O)[O-])cc2)cc1	2.41%	
CCc1cccc(OC2OC(CO)C(O)C(O)C2NC(C)=O)c1 (centres undefined)	12.7%	
Cc1oc(C)c(C(=O)NCCCC(=O)O)c1C(=O)NCCCC(=O)O	3.93%	
CC(=O)[C@@]12O[C@@H]1C[C@H]1[C@@H]3CC[C@H]4C[C@@H](O)CC[C@]4(C)[C@H]3CC[C@@]12C	7.28%	
O=C(COC(=O)c1c(Cl)cccc1Cl)Nc1cccc(S(=O)(=O)NC2=NCCCCC2)c1	5.96%	
Cc1ccc(S(=O)(=O)CCC(=O)OCc2ccccc2)cc1	7.04%	
CC(C)(C)[C@H]1C=C(C(=O)NCc2ccccc2)O[C@@H](OCc2ccc(CO)cc2)C1	9.55%	
O=[N+]([O-])c1ccc(CN2CC(N3CCC(c4ccccc4)CC3)CS2(=O)=O)cc1 (centres undefined)	12.6%	
O=C1CCc2cc(S(=O)(=O)N3CCC(C(=O)NCc4ccccc4Cl)CC3)ccc2N1	-0.988%	
CC(=O)NC12CC3CC(C1)CC(C(=O)N1CCN(S(=O)(=O)c4cccs4)CC1)(C3)C2	-5.25%	
O=C1C=C(c2ccnc3cc(Cl)ccc23)C[C@@H](c2ccc3c(c2)OCO3)C1	3.59%	
Cc1cccc(OCc2nnc(SCc3nc4cc(C(F)(F)F)ccc4c(=O)[nH]3)o2)c1	-6.74%	
Cc1cc(C)c2oc(C(=O)Nc3ccc(S(=O)(=O)Nc4nccc(C)n4)cc3)cc(=O)c2c1	-3.06%	
C=CCn1c(N)c(S(=O)(=O)c2cccs2)c2nc3ccccc3nc21		10 µM (active)
Cc1sc2ncn(CC(=O)NCCN(C)C)c(=O)c2c1S(=O)(=O)N1CCC(C)CC1	1.43%	
COc1cc(-c2nnn(CC(=O)NCc3ccccc3)n2)cc(OC)c1OC	-6.33%	
CCCOc1ccc(Cc2c(Cl)nc(SC)nc2NC)cc1	14.3%	
Cc1nc2ccc(S(=O)(=O)N(C)CC(=O)NC(C)c3ccccc3)cc2s1 (centres undefined)	-5.42%	
O=C(C1CCC1)N1CCN(S(=O)(=O)c2ccc([N+](=O)[O-])cc2)CC1	4.71%	
CN(C)NC(=O)c1csnc1-c1c(Cl)cccc1Cl	13.8%	

SMILES	activation	Potency
COC(=O)c1ccc([C@@H](O)[C@H](C)C(=O)CC(=O)OC(C)(C)C)cc1	7.76%	
COc1ccc(S(=O)(=O)NC(CC(=O)NCc2ccccc2OC)c2ccco2)cc1 (centres undefined)	-3.25%	
CCN=C1S/C(=C\c2cc(Br)ccc2OCC(=O)OCC)C(=O)N1CC	-3.99%	
CCN(CC(=O)Nc1cccc(S(N)(=O)=O)c1)Cc1nc2ccccc2c(=O)[nH]1	5.9%	
Cc1cc(C)c(S(=O)(=O)N2C=CC(C(F)(F)F)=NCC2)c(C)c1	6.38%	
COc1cccc(N(CC(=O)NC2CCCC2)C(=O)CCCC(=O)Nc2ccccn2)c1	9.06%	
CCCCCC(=O)N1CCN(S(=O)(=O)c2ccc3c(c2)OCCCO3)CC1	3.1%	
CCC(C(=O)NCCC(C)C)N(Cc1ccccc1Cl)C(=O)c1snc(C(N)=O)c1N (centres undefined)	24%	
O=S(=O)(NCc1ccccc1Cl)c1cnc[nH]1	-3.43%	
Cc1nn(C(C)C(=O)NCCC2=CCCCC2)c(=O)c2nn(-c3ccccc3)c(C)c12 (centres undefined)	7.66%	
CCO[C@@H]1OC(C(=O)NC2CC2)=C[C@H](C)[C@H]1CCCO	5.29%	
Cc1ccc2c(CC(=O)NCc3cccs3)coc2c1	3.95%	
O=C(Nc1ccc2c(c1)C(=O)OC2)Nc1cccc2ccccc12	11.6%	
CCc1noc(C)c1C(=O)N1CCCC(N2CCN(c3ccc(F)cc3)CC2)C1 (centres undefined)	7.4%	
CCN(C(=O)C1CCCN(c2nc(-c3ccc(OC)cc3)no2)C1)c1ccc(OC)cc1 (centres undefined)	13.2%	
CN(CCOc1ccc(Br)cc1)CC(=O)Nc1cccc(S(=O)(=O)NC2=NCCC2)c1	8.89%	
CN(CCNC(=O)c1cc2c(-c3ccccc3F)nn(C)c2s1)C1CCCCC1	12%	
CC(C)(C)NC(=O)Cn1c(SCC(=O)Nc2nccs2)nc2ccccc21	2.92%	
Cc1cc2c(cc1C)NC(c1ccccn1)C1=C(CC(C)(C)CC1=O)N2 (centres undefined)	0% [at 15.6 µM, 100% = 6.5 mM cAMP response]	
COC(C(=O)NCc1ccccc1C)c1ccccc1 (centres undefined)	-2.29%	
CCn1cc(NC(=O)Nc2ccc(OC)c(OC)c2)c(C(N)=O)n1	-3.89%	
c1ccc(C[C@H]2CNCCN2CCC23CC4CC(CC(C4)C2)C3)cc1	8.44%	
O=C(O)C1OC(C(=O)O)C2C1C(F)(F)C2(F)F (centres undefined)	7.38%	
CC(Oc1ccc(Br)cc1)C(=O)NCC(c1ccco1)N1CCCCC1 (centres undefined)	14.4%	
